One test deals with Solute carrier family 2, facilitated glucose transporter member 1 (Homo sapiens) (UniProt P11166). As to the kind of experiment: ST_JUDE_LEISH: Cytotoxicity at 2uM final concentration against transgenic Leishmania Mexicana promastigotes LmGLUT1 that are glucose transport deficient and complemented with the human glucose transporter GLUT1. Activity is measured by DNA content using SYBR green in vitro. It is filed as functional.
Chain of Solute carrier family 2, facilitated glucose transporter member 1 (Homo sapiens) (P11166 whole entry): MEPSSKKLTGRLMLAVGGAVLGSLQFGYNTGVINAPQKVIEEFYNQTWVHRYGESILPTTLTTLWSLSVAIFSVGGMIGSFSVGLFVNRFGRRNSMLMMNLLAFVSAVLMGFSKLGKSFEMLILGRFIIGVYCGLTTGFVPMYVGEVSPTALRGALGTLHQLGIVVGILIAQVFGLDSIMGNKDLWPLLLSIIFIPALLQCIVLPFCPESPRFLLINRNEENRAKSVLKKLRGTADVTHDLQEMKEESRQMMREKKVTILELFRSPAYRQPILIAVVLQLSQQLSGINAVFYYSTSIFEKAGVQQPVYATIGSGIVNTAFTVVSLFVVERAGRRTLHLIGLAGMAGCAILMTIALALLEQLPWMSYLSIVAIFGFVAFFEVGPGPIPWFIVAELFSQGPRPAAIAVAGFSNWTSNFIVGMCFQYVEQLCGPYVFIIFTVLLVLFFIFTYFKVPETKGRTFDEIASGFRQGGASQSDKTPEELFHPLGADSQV
On to `COc1ccc(CNCc2ccccc2)cc1-c1ccc(OC)c(S(=O)(=O)NCCN2CCCC2)c1`, for which the inhibition was -0.27%.
With `COc1cc2nc(N3CCC(CNC(=O)c4ccc(-c5ccc(C(=O)N(C)C)cc5OCCN(C)C)cc4)CC3)nc(N)c2cc1OC`, the inhibition stood at 0.34%.
Consider `CCOc1ccc2[nH]c(C)cc(=NN=Cc3cccc(F)c3)c2c1`, for which the inhibition was -0.81%.
The same measure, in the same setting: to `CN1CCN(c2nsc3ccc(-c4ccc(NC(=O)Nc5ccccc5)cc4)cc23)CC1` belongs 2.28%; to `Nc1nc(NCC2CCC(CNS(=O)(=O)c3cccc4ccccc34)CC2)nc2ccccc12` (stereo not drawn), 7.11%; to `Cc1cccc2nc(-c3cccc(-c4cccc(C(=O)NCc5nccn5C)c4)c3)[nH]c12`, 11.5%.
Same read-out and setting: to `NC1CCN(Cc2cccc(-c3ccc(-c4nc5cc(F)ccc5[nH]4)cc3)c2)C1` (stereo not drawn) belongs 2.82%; to `COc1cc(NC(=O)C(c2ccc(Cl)cc2)C(C)C)cc(OC)c1OC` (stereo not drawn), 2.52%.
With `Nc1c2c(nc3ccc(Oc4ccc(Cl)cc4)cc13)CCCC2`, the inhibition worked out at 60.9%.
On the same count and under the same terms, to `COc1ccc(C(=O)Nc2ccc(Cl)cc2C(=O)Nc2ccncc2)cc1` belongs 4.33%; to `Cc1cccc2nc(-c3ccc(-c4cccc(NC(=O)c5cnn6cccnc56)c4)cc3)[nH]c12`, 15.4%; to `CCn1c(Sc2ccc([N+](=O)[O-])c(C#N)c2)nnc1-c1ccc(Cl)cc1`, 9.05%.
Same read-out and setting: to `CCCC(=O)NC(c1cccs1)c1cc(Cl)c2cccnc2c1O` (stereo not drawn) belongs 0.53%; to `CC(C)N1CCN(C(=O)c2ccc(CNCCCN3CCN(c4ccccc4C(F)(F)F)CC3)s2)CC1`, -4.83%.
On the same count and under the same terms, to `Cc1ccc2c(c1)C1(CC(=O)N(CCc3scnc3C)C1=O)C(=O)N2Cc1ccccc1` (stereo not drawn) belongs 2.62%; to `CC1(C)Cc2c(oc3ncn(CCn4cnc5oc6c(c5c4=N)CC(C)(C)SC6)c(=N)c23)CS1`, -0.76%.
For the molecule `Cc1c(Br)cc2nc(-c3ccc(C(=O)NC4CCN(Cc5ccccc5)CC4)cc3)[nH]c2c1C`, the inhibition was 1.63%.
Same read-out and setting: to `COc1ccc(-c2cc(-c3ccc(S(C)(=O)=O)cc3)cnc2N)cn1` belongs 1.1%; to `COc1cc(Nc2ccc3cc(S(=O)(=O)N4CCCCC4C)ccc3n2)cc(OC)c1OC` (stereo not drawn), 6.4%; to `O=C(Nc1cccc(CN2CCN(Cc3ccc(O)cc3)CC2)c1)c1cccc(C(F)(F)F)c1`, 6.03%.
Still for that read-out and setting: to `Cc1cccc(NC(=S)NC2CCN(CCCCCNC(=O)/C=C/c3ccc(Cl)c(Cl)c3)CC2)c1` belongs 0.27%.
The same measure, in the same setting: to `Fc1ccc2[nH]cc(CCNCc3ccc(-c4cccc(-c5nc6ccccc6[nH]5)c4)cc3)c2c1` belongs 4.9%; to `Cc1cc2nc(-c3ccc(C(=O)NC4CCN(Cc5ccccc5)CC4)s3)[nH]c2cc1C`, 2.92%.
`CC(C)c1cccc(OCC2CCN(c3ccc(C(=O)Nc4ccccc4)cn3)CC2)c1`: the inhibition was found to be 11.2%.
On the same count and under the same terms, to `O=C(Cc1cccc(Cl)c1)Nc1cccc(-c2c[nH]c3nc(Nc4cccc(OCc5ccccc5)c4)ncc23)c1` belongs 6.67%; to `COc1cc(C(=O)NC2CC(C)(C)NC(C)(C)C2)ccc1-c1cc2cc(Cl)c(Cl)cc2[nH]1`, 1.69%; to `COC(=O)c1cccc(CNCc2ccc(-c3ccc(-c4nc5cc(C(F)(F)F)ccc5[nH]4)s3)cc2)c1`, 1.72%.
On the same count and under the same terms, to `CCC(C)(CC)C(=O)n1ncc2c3c(N)nc(N)nc3ccc21` belongs 65.8%; to `CNC(=O)c1cc(F)c(F)cc1Nc1nc(Nc2cccc(CS(C)(=O)=O)c2)ncc1Cl`, 1.41%; to `Cc1cc(=NN=Cc2ccc(F)cc2)c2cc(F)ccc2[nH]1`, 2.6%.
Consider `O=C(/C=C/c1ccc(Cl)cc1)NCCCCCN1CCCC(C(=O)Nc2cccc(Cl)c2)C1` (stereo not drawn), for which the inhibition turned out to be 2.85%.
Still for that read-out and setting: to `Cc1cc(N(C)C)nc(Nc2ccc(NC(=O)CCc3ccccc3)cc2)n1` belongs 3.05%; to `O=C(NCCN1CCCc2ccccc21)C1CCN(c2nc(-c3ccc(Cl)cc3)no2)CC1`, 1.63%; to `CCc1nc2nc(C)cc(Nc3cc(C)cc(C)c3)n2n1`, 3.06%.
For the molecule `COc1cc2ncnc(Nc3ccc(Br)c(Cl)c3)c2cc1OC`, the inhibition worked out at 5.07%.
On to `Cc1cccc2nc(-c3ccc(-c4ccc(CNCC5CCCO5)cc4)cc3)[nH]c12` (stereo not drawn), for which the inhibition came out at 16.3%.
The same measure, in the same setting: to `O=C(C=Cc1cccc(F)c1)NC1CCC(CCN2CCc3ccc(-c4cnccn4)cc3CC2)CC1` (stereo not drawn) belongs 14.4%; to `CC(C)C1=NC(=O)c2cc([N+](=O)[O-])ccc2CN1`, 1.78%; to `Cn1c(NC(=O)C2CCC(CNC(=O)c3ccc(O)c(-c4ccc(Cl)c(Cl)c4)c3)CC2)nc2ccccc21` (stereo not drawn), 0.88%.

The target of the next test is Hexose transporter 1 (Plasmodium falciparum) (UniProt O97467). As to the kind of experiment: ST_JUDE_LEISH: Cytotoxicity at 2uM final concentration against transgenic Leishmania Mexicana promastigotes LmPfHT that are glucose transport deficient and complemented with the Plasmodium falciparum hexose transporter. Activity is measured by DNA content using SYBR green in vitro. It is filed as functional.
In the case of `COc1ccc(CNCc2ccccc2)cc1-c1ccc(OC)c(S(=O)(=O)NCCN2CCCC2)c1`, the inhibition was -0.09%.
Turning to `COc1cc2nc(N3CCC(CNC(=O)c4ccc(-c5ccc(C(=O)N(C)C)cc5OCCN(C)C)cc4)CC3)nc(N)c2cc1OC`, the inhibition came out at 0.98%.
On the same count and under the same terms, to `CCOc1ccc2[nH]c(C)cc(=NN=Cc3cccc(F)c3)c2c1` belongs -2.04%.
Still for that read-out and setting: to `CN1CCN(c2nsc3ccc(-c4ccc(NC(=O)Nc5ccccc5)cc4)cc23)CC1` belongs 0.56%; to `Nc1nc(NCC2CCC(CNS(=O)(=O)c3cccc4ccccc34)CC2)nc2ccccc12` (stereo not drawn), 3.12%.
Same read-out and setting: to `Cc1cccc2nc(-c3cccc(-c4cccc(C(=O)NCc5nccn5C)c4)c3)[nH]c12` belongs 10.8%.
Consider `NC1CCN(Cc2cccc(-c3ccc(-c4nc5cc(F)ccc5[nH]4)cc3)c2)C1` (stereo not drawn), for which the inhibition worked out at 1.25%.
On the same count and under the same terms, to `COc1cc(NC(=O)C(c2ccc(Cl)cc2)C(C)C)cc(OC)c1OC` (stereo not drawn) belongs 1.79%.
Consider `Nc1c2c(nc3ccc(Oc4ccc(Cl)cc4)cc13)CCCC2`, for which the inhibition came out at 70.5%.
On the same count and under the same terms, to `COc1ccc(C(=O)Nc2ccc(Cl)cc2C(=O)Nc2ccncc2)cc1` belongs 3.94%; to `Cc1cccc2nc(-c3ccc(-c4cccc(NC(=O)c5cnn6cccnc56)c4)cc3)[nH]c12`, 11.7%.
Same read-out and setting: to `CCn1c(Sc2ccc([N+](=O)[O-])c(C#N)c2)nnc1-c1ccc(Cl)cc1` belongs 7.38%; to `CCCC(=O)NC(c1cccs1)c1cc(Cl)c2cccnc2c1O` (stereo not drawn), 1.83%.
Still for that read-out and setting: to `CC(C)N1CCN(C(=O)c2ccc(CNCCCN3CCN(c4ccccc4C(F)(F)F)CC3)s2)CC1` belongs 0.84%; to `Cc1ccc2c(c1)C1(CC(=O)N(CCc3scnc3C)C1=O)C(=O)N2Cc1ccccc1` (stereo not drawn), 3.66%; to `CC1(C)Cc2c(oc3ncn(CCn4cnc5oc6c(c5c4=N)CC(C)(C)SC6)c(=N)c23)CS1`, 0.58%.
Consider `Cc1c(Br)cc2nc(-c3ccc(C(=O)NC4CCN(Cc5ccccc5)CC4)cc3)[nH]c2c1C`, for which the inhibition came out at 1.85%.
Take `COc1ccc(-c2cc(-c3ccc(S(C)(=O)=O)cc3)cnc2N)cn1`: the inhibition worked out at 0.74%.
Regarding `COc1cc(Nc2ccc3cc(S(=O)(=O)N4CCCCC4C)ccc3n2)cc(OC)c1OC` (stereo not drawn), the inhibition was 34.2%.
On the same count and under the same terms, to `O=C(Nc1cccc(CN2CCN(Cc3ccc(O)cc3)CC2)c1)c1cccc(C(F)(F)F)c1` belongs 6.51%.
Still for that read-out and setting: to `Cc1cccc(NC(=S)NC2CCN(CCCCCNC(=O)/C=C/c3ccc(Cl)c(Cl)c3)CC2)c1` belongs 1.13%.
Still for that read-out and setting: to `Fc1ccc2[nH]cc(CCNCc3ccc(-c4cccc(-c5nc6ccccc6[nH]5)c4)cc3)c2c1` belongs 4.54%.
Take `Cc1cc2nc(-c3ccc(C(=O)NC4CCN(Cc5ccccc5)CC4)s3)[nH]c2cc1C`: the inhibition was 2.77%.
In the case of `CC(C)c1cccc(OCC2CCN(c3ccc(C(=O)Nc4ccccc4)cn3)CC2)c1`, the inhibition is 10.6%.
Still for that read-out and setting: to `O=C(Cc1cccc(Cl)c1)Nc1cccc(-c2c[nH]c3nc(Nc4cccc(OCc5ccccc5)c4)ncc23)c1` belongs 6.61%; to `COc1cc(C(=O)NC2CC(C)(C)NC(C)(C)C2)ccc1-c1cc2cc(Cl)c(Cl)cc2[nH]1`, -0.26%; to `COC(=O)c1cccc(CNCc2ccc(-c3ccc(-c4nc5cc(C(F)(F)F)ccc5[nH]4)s3)cc2)c1`, 2.29%.
Same read-out and setting: to `CCC(C)(CC)C(=O)n1ncc2c3c(N)nc(N)nc3ccc21` belongs 79.2%; to `CNC(=O)c1cc(F)c(F)cc1Nc1nc(Nc2cccc(CS(C)(=O)=O)c2)ncc1Cl`, 1.35%; to `Cc1cc(=NN=Cc2ccc(F)cc2)c2cc(F)ccc2[nH]1`, 3.14%.
The same measure, in the same setting: to `O=C(/C=C/c1ccc(Cl)cc1)NCCCCCN1CCCC(C(=O)Nc2cccc(Cl)c2)C1` (stereo not drawn) belongs 2.1%; to `Cc1cc(N(C)C)nc(Nc2ccc(NC(=O)CCc3ccccc3)cc2)n1`, 6.42%.
In the case of `O=C(NCCN1CCCc2ccccc21)C1CCN(c2nc(-c3ccc(Cl)cc3)no2)CC1`, the inhibition turned out to be 2.11%.
Regarding `CCc1nc2nc(C)cc(Nc3cc(C)cc(C)c3)n2n1`, the inhibition came out at 2.04%.
In the case of `COc1cc2ncnc(Nc3ccc(Br)c(Cl)c3)c2cc1OC`, the inhibition is 5.81%.
Still for that read-out and setting: to `Cc1cccc2nc(-c3ccc(-c4ccc(CNCC5CCCO5)cc4)cc3)[nH]c12` (stereo not drawn) belongs 14.9%; to `O=C(C=Cc1cccc(F)c1)NC1CCC(CCN2CCc3ccc(-c4cnccn4)cc3CC2)CC1` (stereo not drawn), 14.2%.
The same measure, in the same setting: to `CC(C)C1=NC(=O)c2cc([N+](=O)[O-])ccc2CN1` belongs 1.79%; to `Cn1c(NC(=O)C2CCC(CNC(=O)c3ccc(O)c(-c4ccc(Cl)c(Cl)c4)c3)CC2)nc2ccccc21` (stereo not drawn), 0.39%.
